Hits are enriched below; roughly 2.1% of the tested compounds scored in any of these assays.
ADAM17 inh – ADAM17 inhibitors, primary screen, biochemical, QFRET | Disintegrin and metalloproteinase domain-containing protein 17 (Homo sapiens), P78536 | recombinant ADAM17, EDANS/DABCYL FRET peptide cleavage | inhibition, % at 6.95 µM | actives 0.83% (n = 370,000) | AID 720648, 2013;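 active = inhibition above the mean of compounds lying between control limits plus 3 SD, set per campaign, cut at about 8.5% in these data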;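 also: 0% = DMSO-only wells as the low control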
Target sequence (P78536 215-824 limits assumed): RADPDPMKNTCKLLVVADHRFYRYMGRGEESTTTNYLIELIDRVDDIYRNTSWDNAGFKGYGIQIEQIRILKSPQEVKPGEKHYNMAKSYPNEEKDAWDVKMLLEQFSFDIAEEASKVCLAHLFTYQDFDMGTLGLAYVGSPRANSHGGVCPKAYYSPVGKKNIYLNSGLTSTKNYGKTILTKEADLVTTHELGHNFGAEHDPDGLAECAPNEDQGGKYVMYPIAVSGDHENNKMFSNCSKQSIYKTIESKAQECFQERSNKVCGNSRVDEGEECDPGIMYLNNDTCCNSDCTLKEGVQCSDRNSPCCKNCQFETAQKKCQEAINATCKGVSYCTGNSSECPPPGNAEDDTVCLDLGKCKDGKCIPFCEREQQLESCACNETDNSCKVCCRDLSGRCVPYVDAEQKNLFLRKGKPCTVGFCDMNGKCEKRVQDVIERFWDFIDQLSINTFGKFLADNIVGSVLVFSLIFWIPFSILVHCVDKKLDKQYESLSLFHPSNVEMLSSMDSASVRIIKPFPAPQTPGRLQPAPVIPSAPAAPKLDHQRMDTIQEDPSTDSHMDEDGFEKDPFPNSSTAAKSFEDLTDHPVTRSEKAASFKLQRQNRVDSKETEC
ADAM10 inh – human ADAM10 inhibitors, primary screen, biochemical, QFRET, HTS. recombinant ADAM10, EDANS/DABCYL FRET peptide cleavage, 3 h. actives 0.62% (n = 370,000). inhibition, % at 7 µM. Disintegrin and metalloproteinase domain-containing protein 10 (Homo sapiens), O14672. AID 720582, 2013;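 active = inhibition above a per-campaign cutoff equal to the mean of compounds falling between control-based bounds plus 3 SD, cut at about 20% in these data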;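 also: 0% = DMSO wells while the 100% control is not disclosed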
Rce1 inh – yeast Rce1p protease inhibitors, primary screen, biochemical, fluorescence, cell-free homogeneous | AID 2563, 2010 | calls only | actives 0.27% (n = 290,000) | yeast membranes, quenched prenylated peptide cleavage fluorescence;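 active = fall in fluorescence gain of 50% or more versus controls, with final raw signal at or below 3038400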;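 also: plate controls were neutral control wells for no effect and wells lacking membranes for full effect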
PLCg1 inh – PLC-gamma1 enzyme inhibitors, primary screen, biochemical, fluorescence, purified enzyme; 1-phosphatidylinositol 4,5-bisphosphate phosphodiesterase gamma-1 (Homo sapiens), P19174; fluorogenic substrate; inhibition, % at 12.2 µM; actives 0.84% (n = 370,000); AID 720700, 2013
PLCb3 inh – human PLC-beta3 inhibitors, primary screen, biochemical, fluorescence | actives 0.18% (n = 370,000) | inhibition, % at 12.2 µM | AID 720704, 2013 | Purified PLC-beta3, fluorogenic substrate; in the data active = inhibition above about 11%;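 also: 0% = median of compound wells on plate and 100% = full blocker control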
PLCgamma1 ctr – PLC-gamma1 enzyme inhibitors, counter-screen for PLC-beta3 inhibitor project, biochemical, fluorescence; purified PLC-gamma1, fluorogenic substrate; shares compounds with PLCg1 inh; AID 743258, 2014; actives 3.1% (n = 3,300); inhibition, % at 12.3 µM
PLCb3 confirm – PLC-beta3 inhibitor confirmation, biochemical, fluorescence, purified enzyme; actives 1% (n = 3,300); AID 743261, 2014; shares compounds with PLCg1 inh; inhibition, % at 12.3 µM; fluorogenic substrate fluorescence; in the data active = inhibition above about 11%
* = called active by the depositor. Rule as the data show it, unless noted: active = inhibition above about 9.5%; inactive = the rest.

Screening CCN(CC)C(=O)c1cc2c(=O)n3ccccc3nc2s1 returned ADAM17 inh inactive, ADAM10 inh inactive, Rce1 inh inactive, PLCg1 inh inactive and PLCb3 inh inactive.
`Cc1ccc(C(=O)OC(C(=O)O)C(OC(=O)c2ccc(C)cc2)C(=O)O)cc1` (stereo unspecified) gave ADAM17 inh -2, ADAM10 inh -1, PLCg1 inh -6 and PLCb3 inh -8.
`Cn1c(CCN2CCCCC2)nc2cc([N+](=O)[O-])ccc21` gave ADAM17 inh 0, ADAM10 inh 5, Rce1 inh inactive, PLCg1 inh 4 and PLCb3 inh 6.
CC(=O)Nc1c2c(nn1-c1ccccc1C)CSC2 was read as ADAM17 inh 1, ADAM10 inh -11, Rce1 inh inactive, PLCg1 inh -2 and PLCb3 inh -7.
`COc1ccc(N2CC(C(=O)N[C@@H](C)C(=O)NCc3ccccc3OC)CC2=O)cc1` (stereo partly specified) gave ADAM17 inh -1, ADAM10 inh -5, Rce1 inh inactive, PLCg1 inh 9.8*, PLCb3 inh -12, PLCgamma1 ctr -1 and PLCb3 confirm 1.
Screening O=C(c1ccc(F)cc1)c1cn[nH]c1-c1ccccc1O returned ADAM17 inh 0, ADAM10 inh 2, Rce1 inh inactive, PLCg1 inh -1 and PLCb3 inh 0.
Screening Nc1ccc(C(=O)N/N=C\C=C\c2cccc([N+](=O)[O-])c2)cc1 returned ADAM17 inh 6, ADAM10 inh 17, Rce1 inh inactive, PLCg1 inh 15*, PLCb3 inh 16*, PLCgamma1 ctr -17 and PLCb3 confirm 2.
Screening COC(=O)[C@]12C[C@H](CC(=O)NCC3CCCCC3)C(=O)N(Cc3cccc4ccccc34)C1=C[C@H](C1CCCC1)O[C@@H]2C returned ADAM17 inh -3, ADAM10 inh -5, PLCg1 inh 11*, PLCb3 inh 1, PLCgamma1 ctr -1 and PLCb3 confirm -8.
For CCN(CC)S(=O)(=O)c1cccc(-c2n[nH]c(=S)n2/N=C/c2ccc(OC)cc2)c1 the results were ADAM17 inh 5, ADAM10 inh 13, Rce1 inh inactive, PLCg1 inh -3 and PLCb3 inh -3.
NC(=O)c1ncn([C@@H]2O[C@H](CNCc3cccc(OC4CCCC4)c3)[C@@H](O)[C@H]2O)n1 was read as ADAM17 inh -5, ADAM10 inh -1, PLCg1 inh 5 and PLCb3 inh -1.
For NC(=O)CSc1nnc(-c2ccccn2)n1Cc1ccco1 the results were ADAM17 inh -6, ADAM10 inh 1, Rce1 inh inactive, PLCg1 inh 0 and PLCb3 inh 0.
`O=C(NCCn1cc(SCc2ccc(F)cc2)c2ccccc21)c1ccccc1F` gave Rce1 inh inactive.
CC(=O)NC(c1ccccc1)c1nc(-c2cccs2)cs1 (stereo unspecified) was read as ADAM17 inh -2, ADAM10 inh -3, PLCg1 inh 0 and PLCb3 inh -4.
For CCOC(=O)c1oc2ccccc2c1COC(=O)C(C)NC(=O)c1ccco1 (stereo unspecified) the results were ADAM17 inh 7, ADAM10 inh -7, PLCg1 inh 10*, PLCb3 inh 1, PLCgamma1 ctr 2 and PLCb3 confirm 5.
O=C(CN1CCc2ccccc2C1)Nc1ccc(F)cc1F was read as ADAM17 inh 3, ADAM10 inh 4, Rce1 inh inactive, PLCg1 inh 10*, PLCb3 inh -2, PLCgamma1 ctr -6 and PLCb3 confirm -3.
COc1ccc(OC)c(C2=C[N+](=O)C(C)(C)C(C)(C)N2[O-])c1 was read as ADAM17 inh -2, ADAM10 inh 3, Rce1 inh inactive, PLCg1 inh 1 and PLCb3 inh 4.
CC1(C2CC(C(F)(F)F)n3nc(C(=O)O)cc3N2)CC1 (stereo unspecified) was read as ADAM17 inh 1, ADAM10 inh -1, Rce1 inh inactive, PLCg1 inh -5 and PLCb3 inh 0.
Screening O=S1(=O)CC(c2ccccc2)=NN=C(c2ccccc2)C1 returned ADAM17 inh 7, ADAM10 inh 3, PLCg1 inh 9, PLCb3 inh 11*, PLCgamma1 ctr -1 and PLCb3 confirm -4.
Screening COc1ccc(CN2CN3Cc4cc(OC)ccc4C3CS2(=O)=O)cc1 (stereo unspecified) returned ADAM17 inh -9, ADAM10 inh -15, PLCg1 inh -11 and PLCb3 inh -12.
CCOC(=O)c1cnc2ccc(C)cc2c1NCCN1CCOCC1 was read as ADAM17 inh 0, ADAM10 inh -19, Rce1 inh inactive, PLCg1 inh 11*, PLCb3 inh 0, PLCgamma1 ctr -10 and PLCb3 confirm -4.
CN(NS(=O)(=O)c1ccccc1)C(=O)c1ccccc1 was read as ADAM17 inh 3, ADAM10 inh -9, PLCg1 inh 12*, PLCb3 inh 5, PLCgamma1 ctr 1 and PLCb3 confirm 2.
Screening COC(=O)[C@]12C[C@H](CC(=O)NCCc3ccccc3OC)C(=O)N(Cc3ccc(Cl)cc3Cl)C1=C[C@H](COCc1ccccc1)O[C@@H]2C returned ADAM17 inh -2, ADAM10 inh 0, PLCg1 inh 1 and PLCb3 inh -5.
For CCCOc1ccccc1OCC(=O)Nc1cc(Cl)ccc1-n1cncn1 the results were ADAM17 inh 4, ADAM10 inh 6, Rce1 inh inactive, PLCg1 inh 11*, PLCb3 inh 5, PLCgamma1 ctr -2 and PLCb3 confirm -334.
COc1cc(S(=O)(=O)NCc2ccccn2)ccc1Cl was read as ADAM17 inh 2, ADAM10 inh 9, Rce1 inh inactive, PLCg1 inh 6 and PLCb3 inh 2.
